From PubChem BioAssay AID624037 (The Scripps Research Institute Molecular Screening Center, 2012)
The campaign covered roughly 360,000 compounds. About 700 (0.19%) were called active. This excerpt belongs to a sample that is enriched for actives. A number with no mark means an inactive call.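 Rule for the calls: active = activation above the run's mean over test compounds plus 3 SD (cut at about 23% in these data); inactive = the rest.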

Molecular target: Muscarinic acetylcholine receptor M5 (Homo sapiens) (UniProt P08912)
Sequence (P08912 whole entry, looked up): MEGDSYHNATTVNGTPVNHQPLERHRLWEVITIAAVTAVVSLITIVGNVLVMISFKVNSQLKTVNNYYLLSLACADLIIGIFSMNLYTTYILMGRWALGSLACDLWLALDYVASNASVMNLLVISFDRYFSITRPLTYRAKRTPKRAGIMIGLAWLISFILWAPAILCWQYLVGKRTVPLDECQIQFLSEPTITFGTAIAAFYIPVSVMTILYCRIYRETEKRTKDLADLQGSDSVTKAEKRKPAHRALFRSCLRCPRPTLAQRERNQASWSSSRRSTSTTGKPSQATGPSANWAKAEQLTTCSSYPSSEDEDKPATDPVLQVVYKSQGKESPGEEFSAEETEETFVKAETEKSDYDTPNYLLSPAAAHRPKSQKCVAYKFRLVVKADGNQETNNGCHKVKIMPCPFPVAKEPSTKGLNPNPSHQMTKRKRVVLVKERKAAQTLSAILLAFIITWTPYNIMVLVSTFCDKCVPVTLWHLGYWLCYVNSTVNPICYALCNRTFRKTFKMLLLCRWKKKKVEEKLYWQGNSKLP
Assay: human M5 muscarinic receptor agonists, primary screen, CHO-K1 cells, Fluo-8 calcium fluorescence (AID 624037);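 note: signal is peak over basal fluorescence ratio across the kinetic read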
Conditions: CHO-K1 hM5 cells, at 3 µM, hits give high values, 0% DMSO wells, 100% maximal acetylcholine response

**Q.** For CC(=O)NCC(=O)N(Cc1ccco1)C1(C(=O)NC2CCCC2)CCCCC1, which activation is on record?
**A.** -0.72%

**Q.** With CC1CCN(S(=O)(=O)c2ccc3ncn(CC(=O)N(C)C4CCCCC4)c(=O)c3c2)CC1 as the compound, how does the activation read?
**A.** -0.64%

**Q.** With COCCN(C(=O)CCC(=O)Nc1ccccn1)C(C(=O)NCCC(C)C)c1ccc(OC)cc1 (stereo not drawn) as the compound, how does the activation read?
**A.** -1.86%

**Q.** How did the activation turn out when CCC1(C(=O)c2ccccc2)C(c2cccc([N+](=O)[O-])c2)C1(C(=O)OC)C(=O)OC (stereo not drawn) was run?
**A.** -4.52%

**Q.** CC#CC[N+](C)(C)CCCCCC was tested. Which activation did it give?
**A.** -16.5%

**Q.** How did the activation turn out when CCNC(=O)C1(C)CCCN(Cc2noc(-c3ccccc3OC)n2)C1 (stereo not drawn) was run?
**A.** 1.13%

**Q.** For CCC(C(=O)Nc1ccc(C(C)C)cc1)c1ccccc1 (stereo not drawn), which activation is on record?
**A.** 35.8% (active)

**Q.** How did the activation turn out when Cc1nccn1CCCNC(=O)CC1C(=O)NCCN1Cc1ccc(Cl)c(F)c1 (stereo not drawn) was run?
**A.** -2.66%

**Q.** With CC(=O)Nc1ccc(S(=O)(=O)N(C)c2ccc(OCC(=O)OCC(=O)N3CCCCC3)cc2)cc1 as the compound, how does the activation read?
**A.** 0.4%

**Q.** How did the activation turn out when CCOC(=O)Cn1c(=O)oc2cc(S(=O)(=O)NCC3CCCO3)ccc21 (stereo not drawn) was run?
**A.** 1.72%

**Q.** How did the activation turn out when C[C@@H]1CN([C@@H](C)CO)S(=O)(=O)c2ccc(-c3ccc(C(=O)N(C)C)cc3)cc2O[C@@H]1CN(C)Cc1ccccc1C(=O)O was run?
**A.** -0.69%

**Q.** With O=C(NCCN=C1NS(=O)(=O)c2ccccc21)c1ccc(S(=O)(=O)N2CCOCC2)cc1 as the compound, how does the activation read?
**A.** -1.87%

**Q.** For CN(C)c1cc(N)c2ccccc2n1 (tested in a mixture with another compound), which activation is on record?
**A.** -6.58%

**Q.** Which activation does the source give for Nc1ccn(C2CC(O)C(CO)O2)c(=O)n1 (stereo not drawn) here?
**A.** 10.7%

**Q.** Which activation does the source give for Cc1cccc(N=C2NC(=O)CS2)c1C here?
**A.** 2.4%

**Q.** Which activation does the source give for Cc1ccsc1C1C(C#N)=C(N)OC2=C1C(=O)CC(C)(C)C2 (stereo not drawn) here?
**A.** -3.66%

**Q.** Which activation does the source give for CCOc1ccc(Cn2nnc(C(=O)NCc3ccccc3)c2N)cc1 here?
**A.** 34.7% (active)

**Q.** For CCN(CC)CCCC(C)n1c2nc(=O)[nH]c(=O)c-2nc2cc(Cl)ccc21 (stereo not drawn), which activation is on record?
**A.** 438% (active)

**Q.** Which activation does the source give for CCOc1ccc(NC(=O)N(CC(C)C)CC(C)C)cc1 here?
**A.** -3.79%

**Q.** How did the activation turn out when C=CCNc1nnc(SCC(=O)N2CCCCC2)c2ccccc12 was run?
**A.** -0.35%

**Q.** COc1ccccc1/C=C/CN1CCC(CO)(Cc2ccccc2)CC1 was tested. Which activation did it give?
**A.** 0.17%

**Q.** How did the activation turn out when O=C1C(=O)N(CC2COc3ccccc3O2)c2ccccc21 (stereo not drawn) was run?
**A.** 26.9% (active)

**Q.** Which activation does the source give for Cn1c(=O)[nH]c(=O)c2c1[nH]c(=S)n2Cc1ccccc1 here?
**A.** -2.82%

**Q.** COc1cccc(-c2cnc3c(NC(C)=O)cc(-c4cc(F)ccc4OC)cn23)c1 was tested. Which activation did it give?
**A.** -1.59%

**Q.** How did the activation turn out when COc1cc(OC)c(-n2cc(-c3ccc(Cl)cc3)[nH]c2=O)cc1Cl was run?
**A.** 42.8% (active)

**Q.** With CCCCCCSc1nsc(N)n1 as the compound, how does the activation read?
**A.** -2.92%

**Q.** Which activation does the source give for C[C@@H]1CN([C@H](C)CO)S(=O)(=O)c2ccc(C#CC3CCCCC3)cc2O[C@H]1CN(C)C(=O)Cc1ccncc1 here?
**A.** 1.87%

**Q.** For CCn1cc(C(=O)NCC2COc3ccccc3O2)c2cc(OC)c(OC)cc2c1=O (stereo not drawn), which activation is on record?
**A.** 1.23%

**Q.** With CCn1c(C(C)C)n[nH]c1=S as the compound, how does the activation read?
**A.** 1.36%

**Q.** Which activation does the source give for COc1cc(C(=S)NCc2ccccc2)cc(Br)c1O here?
**A.** -4.14%

**Q.** For COc1ccc(NC(=S)NCc2cccs2)c(OC)c1, which activation is on record?
**A.** -3.29%

**Q.** Which activation does the source give for Cc1ccccc1N(C(=O)Cc1cccs1)C(C(=O)NC1CCCCC1)c1cn(C)nc1C (stereo not drawn) here?
**A.** -1.99%

**Q.** How did the activation turn out when Cn1cc(CNC(=O)c2ccc(OC3CCN(Cc4ccccn4)CC3)cc2)cn1 was run?
**A.** -4.97%

**Q.** For COc1ccc(-c2onc(C)c2-c2ccc3c(c2)OCCO3)c(O)c1, which activation is on record?
**A.** 12.5%

**Q.** O=C(COc1ccc(F)cc1)N(CC1=CCS(=O)(=O)C1)c1ccccc1 was tested. Which activation did it give?
**A.** -3.65%

**Q.** With COc1ccc(C(C[N+](=O)[O-])n2nc(C)cc2C)cc1 (stereo not drawn) as the compound, how does the activation read?
**A.** 1.97%

**Q.** With Cc1cc(OCC(=O)N(C)c2c(N)n(Cc3ccccc3)c(=O)[nH]c2=O)c(C(C)C)cc1Cl as the compound, how does the activation read?
**A.** -1.72%

**Q.** For CCCCCCCCNS(=O)(=O)CCNC1CCCCC1, which activation is on record?
**A.** 2.22%

**Q.** With COc1cccc(CNc2nc3cc(-c4csc5ccccc45)sc3c(=O)n2C)c1 as the compound, how does the activation read?
**A.** -0.3%

**Q.** For Cc1ccc(O)c(/C=N/NC(=O)COc2ccc3c(C)cc(=O)oc3c2)c1, which activation is on record?
**A.** -0.84%

**Q.** For Cc1cc2nc3c(=O)n(Cc4ccccc4)c(=O)[nH]c3nc2cc1N, which activation is on record?
**A.** 86.1% (active)

**Q.** How did the activation turn out when COc1ccc(OC)c(CN2C(=O)CCC2(C)c2nnnn2Cc2ccccc2)c1 (stereo not drawn) was run?
**A.** 2.06%

**Q.** How did the activation turn out when CCC(C)C1(C2CCCC2)NC(=O)NC1=O (stereo not drawn) was run?
**A.** -2.24%

**Q.** With O=c1[nH]cnc(O)c1C(c1ccc(F)cc1)c1c(O)nc[nH]c1=O as the compound, how does the activation read?
**A.** 0.85%

**Q.** Which activation does the source give for Cc1c(C(=O)NCc2ccc(C#N)cc2)sc(=O)n1Cc1ccc(C(=O)N(C)C)cc1 here?
**A.** 0.99%

**Q.** With Cc1cccc2c1N(CCOc1ccccc1)C(=O)C2=O as the compound, how does the activation read?
**A.** 30.5% (active)

**Q.** With CCOc1ccc(CNC(=O)CCC(=O)N2CCSc3ccccc32)cc1 as the compound, how does the activation read?
**A.** 3.47%

**Q.** With COc1ccc(NC(=O)CCS(=O)(=O)c2cc3c(cc2Cl)NC(=O)CO3)cc1OC as the compound, how does the activation read?
**A.** -3.81%

**Q.** For Nc1ccc2nc3c(=O)[nH]c(=S)[nH]c3nc2c1, which activation is on record?
**A.** 13.3%

**Q.** How did the activation turn out when COc1ccc(OCCCn2cccc2/C=C2/C(=N)N3OC(C)=CC3=NC2=O)cc1 was run?
**A.** 0.09%

**Q.** For O=C(O)c1ccn(COc2ccc(Br)cc2)n1, which activation is on record?
**A.** -0.71%

**Q.** CCOc1ccc(NC(=O)CN(C)C(=O)COc2cccc(CC)c2)cc1OCC was tested. Which activation did it give?
**A.** -0.57%

**Q.** O=C(NC(=S)Nc1ccc(Cl)cc1Cl)C1CC1 was tested. Which activation did it give?
**A.** -3.08%

**Q.** Which activation does the source give for CN(Cc1ccccc1)C(=O)COC(=O)/C=C/c1ccc2c(c1)OCO2 here?
**A.** 0.5%

**Q.** For CCCCC(=O)Nc1ccc2c(c1)C(=O)NC2=O, which activation is on record?
**A.** -1.75%

**Q.** Which activation does the source give for COc1ccc(CN(C)C(=S)Nc2ccc(Cl)cc2Cl)cc1 here?
**A.** -4.4%

**Q.** Which activation does the source give for COc1cc(=O)[nH]c(=O)n1C(=O)Cc1ccccc1 here?
**A.** -1.68%

**Q.** Which activation does the source give for Cc1ccc(CNC(=O)C(=O)c2cn(CC(=O)N3CCOCC3)c3ccccc23)cc1 here?
**A.** -1.51%
